Test results as given in PubChem BioAssay (EPA / NIEHS).
The source made the active and inactive calls. Rule for the calls: active = hit-call score of the fitted dose curve at least 0.9, where 1 is the maximum; inactive = score below 0.9.

Assay: CEETOX_H295R_PROG: CeeTox H295R High-throughput Steroidogenesis Assay for Progesterone (PROG) (AID 2283442);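 for AC50: human H295R adrenal cells primed with 10 µM forskolin before dosing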
Settings: actives raise or lower the signal
Protocol: CEETOX_H295R is a cell-based, multiplexed-readout assay that uses H295R, a human adrenal gland cell line, with measurements taken at 48 hours after chemical dosing in a 96-well plate.CEETOX_H295R_PROG is one of 23 assay component(s) measured or calculated from the CEETOX_H295R assay. It is designed to make measurements of hormone induction, a form of inducible reporter, as detected with absorbance signals by HPLC-MS-MS technology.Data from the assay component CEETOX_H295R_PROG was analyzed into 1 assay endpoint. This assay endpoint, CEETOX_H295R_PROG, was analyzed with bidirectional fitting relative to DMSO as the negative control and baseline of activity. Using a type of inducible reporter, gain or loss-of-signal activity using HPLC-MS-MS was used to understand synthesis of Progesterone in H295R cell line at 48hr of chemical exposure. To generalize the intended target to other relatable targets, this assay endpoint is annotated to the steroid hormone intended target family, where the subfamily is progestagens.
Cell culture and media preparation procedures were conducted in accordance with OECD Test No. 456 guidelines, with minor modifications. H295R cells (ATCC CRL-2128) were expanded for 5 passages and frozen in batches in liquid nitrogen. Prior to the steroidogenesis assay, H295R cells were thawed and passed at least 4 times. The maximum passage was 10. Cells were maintained in a 1:1 mixture of DMEM/F12 supplemented with 5ml/L ITS+ Premix (BD Bioscience) and 12.5 ml/L Nu-Serum (BD Bioscience). After seeding cells into 96-well plates at 50-60% confluency, cells were allowed to adhere overnight. Prior to chemical testing, culture medium was replaced with 175 uL medium containing 10 uM forskolin to stimulate steroidogenesis for 48 hours. Following prestimulation, forskolin medium was replaced with medium containing test chemical solubilized in DMSO (ensuring a final concentration of 0.1% DMSO). Test chemicals were incubated for 48 hours, then the medium was removed and split into 2 vials containing approximately 75uL each, and stored at -80 C prior to hormone analysis. For steroid quantification, media samples were shipped to OpAns, LLC (Durham, NC) on dry ice, and samples were thawed to room temperature prior to liquid-liquid extraction. Steroid hormones were extracted from media samples using methyl tertbutyl ether (MTBE). An extra derivatization with dansyl chloride was included for estrogen (estrone and estradiol) detection only. Steroid hormones were separated by HPLC, eluted using a reverse phase C18 gradient with electrospray positive ionization, followed by quantification by tandem mass spectrometry (MS/MS). Data were acquired on a MassHunter Workstation Acquisition version B03.01 (Agilent Technologies, Inc.) and processed using MassHunter Quantitative Analysis for QQQ. Accuracy was determined for each hormone analyte from 3 standards to determine upper and lower limits of quantification (ULOQ and LLOQ, respectively) using a 7-point standard curve. Precision and accuracy of the extraction and quantification methods were calculated as the percent relative standard deviation (%RSD) of the spiked standards and percent spiked standard recovered, respectively. The goal was to achieve 100% accuracy (i.e., recover all spiked-in standard at quantification with minimal loss during run time) and good precision (i.e., have %RSD <15% to ensure reproducibility). Test medium was removed following chemical exposure, and cell viability was evaluated in the same wells by MTT. MTT procedures were as follows: after removal of test medium, 500 uL of 0.5 mg/ml of 3-[4,5-dimethylthiazol-2-y]2,5-diphenyltetrazoliumbromide solution was added to the cells. Following a 4-hour incubation at 37 C and 5% CO2 to allow formazan-crystal formation, the MTT solution was removed and blue formazan salt crystals were solubilized using 500uL anhydrous isopropanol with shaking for 20 minutes. Absorbance was read at 570 and 650nm using a Packard Fusion microplate reader. […]

Row | Structure (SMILES) | outcome | AC50
1 | CC1(C)CON(Cc2ccccc2Cl)C1=O | inactive | –
2 | CC(C)Oc1cccc(NC(=O)c2ccccc2C(F)(F)F)c1 | – | 8.93 µM (active)
3 | CC(C)Nc1nc(Cl)nc(NC(C)C)n1 | inactive | –
4 | COP(=S)(OC)SCn1nnc2ccccc2c1=O | inactive | –
5 | O=C1C2CC=CCC2C(=O)N1SC(Cl)(Cl)Cl (centres undefined) | inactive | –
6 | CCOC(=O)C(C)OC(=O)c1cc(Oc2ccc(C(F)(F)F)cc2Cl)ccc1[N+](=O)[O-] (centres undefined) | inactive | –
7 | CCSC(=O)N1CCCCCC1 | inactive | –
8 | CC1(C)C(C=C(Cl)Cl)C1C(=O)OC(C#N)c1cccc(Oc2ccccc2)c1 (centres undefined) | inactive | –
9 | CCN(CC)c1nc(C)cc(OP(=S)(OC)OC)n1 | – | 45.8 µM (active)
10 | CNC(=O)Oc1cccc2ccccc12 | inactive | –
11 | Cc1c(COC(=O)[C@@H]2[C@H](/C=C(\Cl)C(F)(F)F)C2(C)C)cccc1-c1ccccc1 | inactive | –
12 | CN/C(=N\[N+](=O)[O-])NCc1cnc(Cl)s1 | inactive | –
13 | CCNP(=S)(OC)O/C(C)=C/C(=O)OC(C)C (centres undefined) | – | 50 µM (active)
14 | COC(=O)NC(=S)Nc1ccccc1NC(=S)NC(=O)OC | inactive | –
15 | Cc1nc(N(C)C)nc(OC(=O)N(C)C)c1C | inactive | –
16 | CC1(C)CCC(=Cc2ccc(Cl)cc2)C1(O)Cn1cncn1 (centres undefined) | – | 0.716 µM (active)
17 | CC(C)NC(=O)N1CC(=O)N(c2cc(Cl)cc(Cl)c2)C1=O | – | 16.9 µM (active)

Row | Structure (SMILES) | outcome | AC50
18 | CCOc1nc(C(Cl)(Cl)Cl)ns1 | inactive | –
19 | COP(=S)(OC)Oc1ccc([N+](=O)[O-])c(C)c1 | – | 2.59 µM (active)
20 | Clc1nc(Cl)nc(Nc2ccccc2Cl)n1 | inactive | –
21 | O=C(Nc1ccccc1-c1ccc(Cl)cc1)c1cccnc1Cl | – | 13.1 µM (active)
22 | CCOP(=S)(OCC)Oc1nc(Cl)n(C(C)C)n1 | – | 61.8 µM (active)
23 | CCN(CC)C(=O)C(C)Oc1cccc2ccccc12 (centres undefined) | inactive | –
24 | CCCN(CC)CC1COC2(CCC(C(C)(C)C)CC2)O1 (centres undefined) | – | 0.38 µM (active)
25 | N#Cc1c(Cl)cccc1Cl | inactive | –
26 | CCC(C)n1c(=O)[nH]c(C)c(Br)c1=O (centres undefined) | inactive | –
27 | CCCCC(C#N)(Cn1cncn1)c1ccc(Cl)cc1 (centres undefined) | inactive | –
28 | CCCC(=NOCC)C1=C(O)CC(CC(C)SCC)CC1=O (centres undefined) | inactive | –
29 | CC(C)(C)C(=O)C(Oc1ccc(Cl)cc1)n1cncn1 (centres undefined) | – | 3.12 µM (active)
30 | Nc1cnn(-c2ccccc2)c(=O)c1Cl | inactive | –
31 | COCC(=O)N(c1c(C)cccc1C)C(C)C(=O)OC (centres undefined) | inactive | –
32 | N#CN=C1SCCN1Cc1ccc(Cl)nc1 | inactive | –
33 | COCc1cnc(C2=NC(C)(C(C)C)C(=O)N2)c(C(=O)O)c1 (centres undefined) | inactive | –
34 | COc1cc(Cl)c(OC)cc1Cl | inactive | –
